# Bioassay records: PubChem, National Center for Advancing Translational Sciences (NCATS)
# Compounds with a hit are over-represented: about 21% of the library has one in this group of screens.
# Shiga toxin inh: A qHTS for Small Molecule Inhibitors of Shiga Toxin. Vero cells, Shiga toxin protein synthesis inhibition reporter. inhibition, % at 38.7 µM. 290,000 tested, 9.2% active; in the data active = inhibition mostly above about 28%, no sharp cut-off; inactive = mostly below about 43%; also: 0% is about no effect
# NS1 function inh: qHTS Assay for Inhibitors of Influenza NS1 Protein Function | 270,000 tested, 0.4% active | Potency, µM (highest dose often 46.1 µM), without a hit: at the highest dose activity, positive = more growth; calls by dose curve; also: potency is read from the fitted curve at half-maximal effect; actives are rising curves; nearly all actives have a fitted effect of over 50% in size
#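 OD600 was taken as the measure of yeast growth restored by compound in an NS1-expressing S. cerevisiae strain. Cells had been washed out of glucose medium and diluted 1:100 into galactose -URA medium, pH 6.0.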
# Pf growth 48h: Primary qHTS for delayed death inhibitors of the malarial parasite plastid, 48 hour incubation; 310,000 tested, 5.9% active; P. falciparum luciferase growth in erythrocytes, 48 h; Potency, µM (series often up to 28.7 µM), inactives show at the highest dose activity change, negative = inhibition, actives largely listed as inhibitors; also: potency is read from the fitted curve at half-maximal effect; % is scaled to controls: 0 for no effect and ±100 for the full control effect
#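 Read-out is firefly luciferase luminescence from an integrated reporter in P. falciparum, so falling signal marks reduced parasite growth. Infected erythrocytes were at 2% hematocrit and 0.1% parasitemia (final) in Albumax-supplemented RPMI 1640.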
# Pf growth 96h: Primary qHTS for delayed death inhibitors of the malarial parasite plastid, 96 hour incubation. P. falciparum luciferase reporter growth, 96 h. Potency, µM (series often up to 28.7 µM), without a hit: at the top dose activity change, negative = inhibition, usual class: inhibitors. AID 504834, 2011. 320,000 tested, 6.9% active; also: potency is read from the fitted curve at half-maximal effect; % is scaled to controls: 0 for no effect and ±100 for the full control effect
#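 P. falciparum expressing integrated firefly luciferase, in erythrocytes at 2% hematocrit, 0.05% parasitemia, incubated with compounds 96 h at 37 C, 5% CO2. Growth inhibition read as loss of luminescence; two-generation exposure targets delayed-death apicoplast inhibitors.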
# Cycloheximide cs: Cycloheximide Counterscreen for Small Molecule Inhibitors of Shiga Toxin | cell reporter, cycloheximide protein synthesis inhibition counterscreen | max response, % | 300,000 tested, 12% active | AID 2314, 2010; in the data active = max response mostly above about 13%, no sharp cut-off; inactive = mostly below about 14%; also: read at 38.3 µM for the half of the compounds with a filed dose; 0% is about no effect
# * marks the source's active call; other numbers are inactive results; ? = inconclusive; . = no result given; ! = not confirmed by another sample; [ ] = remark or other dose. Unless noted, calls follow the shape of the dose curve; as a rule, active = well fitted inhibition curve with a large enough effect; inconclusive = small, poorly fitted or top-dose-only effect, or another doubt; inactive = no such curve, though single readings can be large or run the other way.
SMILES,Shiga toxin inh,NS1 function inh,Pf growth 48h,Pf growth 96h,Cycloheximide cs
COc1ccc(-n2cnc3cc(C(=O)N4CCOCC4)ccc32)cc1,45*,-5%,7%,7%,56*
Nn1c(SCC(=O)NCCCc2ccccc2)nnc1-c1cccnc1,-9,2%,11%,-2%,-2
COc1ccc(C(=O)NCC(c2ccc3c(c2)OCO3)N2CCN(c3ccc(OC)cc3)CC2)cc1 (configuration not stated),.,.,?,2.6µM*,.
O=S(=O)(/C(=C/c1ccc(C(F)(F)F)cc1)c1nc2ccccc2[nH]1)c1ccccc1,-6,-16%,4.1µM*,1.7µM*,-2
CCC(=O)N1CCc2cc(S(=O)(=O)CCC(=O)N3CCc4ccccc4C3)ccc21,12,-3%,-24%,12µM*,5
O=C(N/C(=C/c1cccc([N+](=O)[O-])c1)C(=O)N1CCCCCC1)c1ccco1,-9,-6%,5%,?,3
CCCCOC(=O)CSc1nc2ccccc2o1,13,1%,35%,9%,2
CCc1ccc2nc(N3CCN(C(=O)C(C)(C)C)CC3)sc2c1,55*,-7%,15%,?,23*
COc1ccc(N(CC(=O)N2CCN(c3ccc(Cl)cc3)CC2)S(=O)(=O)c2c(C)n[nH]c2C)cc1,26,.,?,-71%,-4
CC(NC(=O)/C=C/c1ccco1)c1nc2ccccc2n1Cc1ccccc1F (configuration not stated),60,11%,?,10µM*,27*
Fc1ccc(NCc2cn3ccccc3n2)cc1,77*,-5%,20%,53%,53*
O=[N+]([O-])c1ccccc1-c1cc(-c2ccccc2)cc(-c2ccccc2)[n+]1Cc1ccccc1Cl,.,.,0.93µM*,?,.
CCCOc1ccc(-c2nc[nH]c2[N+](=O)[O-])cc1,23,.,26%,60%[1.15 µM],2
COc1ccc(NC(=O)c2ccc3[nH]c(C)c(C)c3c2)cc1,48*,-7%,17%,32%,39*
Cc1ccsc1/C=N/N1CCN(c2ccccc2)CC1,60*,-14%,43%,208%,71*
Cc1ccc(N(C(=O)C2CCC(=O)N2)C2(C(=O)NC3CCCC3)CCCCC2)cc1 (configuration not stated),19,4%,.,?,-7
Cc1nonc1C(=O)N/N=C/c1cccc(O)c1,65*,-12%,-15%,2.1µM*,54*
Cc1ccc([N+](=O)[O-])cc1S(=O)(=O)NCC1COc2ccccc2O1 (configuration not stated),-9,-29%,3%,?,9
CCN(CC)CCNC(=O)CCc1nnc2ccc(N3CCC(C)CC3)nn12,3,-2%,16%,1%,-1
Cc1ccc(NC(=O)c2ccccc2)cc1C,.,.,?,29%,.
COc1ccc(CCNC(=O)COC(=O)c2ccccc2NCCO)cc1OC,.,.,?,-11%,.
CN(C)CCc1c[nH]c2ccc(CC3COC(=O)N3)cc12 (configuration not stated),.,.,-12%,-11%,.
Cn1c(SCc2ccc(C#N)cc2)nnc1-c1ccccc1,-3,-11%,-12%,?,-1
CC(Cc1cccc(C(F)(F)F)c1)NCCOC(=O)c1ccccc1 (configuration not stated),.,.,?,23%,.
N#CC(=C1CCCC1)c1nc(-c2ccccc2)cs1,103*,-6%,158%,.,54*
O=C(CCC1CCCN(Cc2ccncc2)C1)NCc1ccc(F)c(F)c1 (configuration not stated),-2,-4%,-12%,?,-1
CCOC(=O)c1c(S(=O)(=O)NCC(=O)Nc2cc(C)ccc2C)c(C)n(C)c1C,14,-21%,-26%,-17%,-3
CCc1ccc(CNC(=O)C2CCN(S(=O)(=O)N3CCC4(CC3)OCCO4)CC2)cc1,-5,.,-1%,-20%,-2
CCOc1ccc(N=C2NC(=O)S/C2=C\c2ccc(N(C)C)cc2)cc1,59*,-30%,82%,98%,22*
